Results as given in PubChem BioAssay (EPA / NIEHS).
Calls of active or inactive are those of the source. The calls were made as follows: active = hit-call score of the fitted dose curve at least 0.9, where 1 is the maximum; inactive = score below 0.9.

How the values were obtained:
Conditions in all cases: mRNA level, 48 h; actives raise or lower the signal
[1] = read-out: CYP2C9 (gene 1559); assay: LTEA_HepaRG_CYP2C9: Life Technologies and Expression Analysis (LTEA) Assay for CYP2C9 using HepaRG (AID 2283484)
Outline: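 HepaRG, 48 h dosing, 8-pt half-log series, top 100 uM, 0.5% DMSO vehicle. Read-out: CYP2C9 transcript by TaqMan qRT-PCR, housekeeping-normalized (ACTB/GAPDH/POLR2A). Gain or loss fitted vs DMSO baseline.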

[2] = read-out: CYP2E1 (gene 1571); assay: LTEA_HepaRG_CYP2E1: Life Technologies and Expression Analysis (LTEA) Assay for CYP2E1 using HepaRG (AID 2283485)
Outline: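 Readout is qRT-PCR of CYP2E1 mRNA, normalized to three housekeeping genes and fitted bidirectionally against 0.5% DMSO. HepaRG cells were dosed 48 h at eight concentrations, highest 100 uM with half-log dilutions.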

[3] = read-out: CYP4A11 (gene 1579); assay: LTEA_HepaRG_CYP4A11: Life Technologies and Expression Analysis (LTEA) Assay for CYP4A11 using HepaRG (AID 2283486)
Outline: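 Differentiated HepaRG cells, 48 h after plating, exposed in duplicate for 48 h to 8 half-log concentrations up to 100 uM in 0.5% DMSO in serum-free induction medium. CYP4A11 mRNA measured by TaqMan qRT-PCR, normalized to ACTB, GAPDH and POLR2A.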

[4] = read-out: Cytochrome P450 3A4 (Homo sapiens) (UniProt P08684); assay: LTEA_HepaRG_CYP3A4: Life Technologies and Expression Analysis (LTEA) Assay for CYP3A4 using HepaRG (AID 2283487)
Outline: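 HepaRG, 48 h exposure, 8-pt CRC from 100 uM (half-log), 0.5% DMSO, duplicates; serum-free induction medium. Readout: CYP3A4 mRNA, qRT-PCR, ACTB/GAPDH/POLR2A normalization. Bidirectional fit vs DMSO.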

[5] = read-out: DNA damage-inducible transcript 3 (DDIT3), DDIT3 (gene 1649); assay: LTEA_HepaRG_DDIT3: Life Technologies and Expression Analysis (LTEA) Assay for DNA damage-inducible transcript 3 (DDIT3) using HepaRG (AID 2283488)
Outline: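 Cells are human HepaRG liver cells treated for 48 h with eight half-log concentrations up to 100 uM in 0.5% DMSO. Transcript levels come from qRT-PCR normalized to three housekeeping genes, with activity fitted in both directions relative to vehicle.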

[6] = read-out: Pro-epidermal growth factor (Homo sapiens) (UniProt P01133); assay: LTEA_HepaRG_EGF: Life Technologies and Expression Analysis (LTEA) Assay for Epidermal growth factor (EGF) using HepaRG (AID 2283489)
Outline: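 HepaRG cells (~100,000/well, 48 h pre-culture) exposed in duplicate for 48 h in serum-free induction medium to 8 half-log concentrations up to 100 uM in 0.5% DMSO. EGF mRNA by qRT-PCR, normalized to ACTB/GAPDH/POLR2A; bidirectional fit versus DMSO.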

[7] = read-out: Early growth response protein 1 (EGR1) transcription factor, EGR1 (gene 1958); assay: LTEA_HepaRG_EGR1: Life Technologies and Expression Analysis (LTEA) Assay for Early growth response protein 1 (EGR1) transcription factor using HepaRG (AID 2283490)
Outline: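 HepaRG, 48 h exposure, 8-pt half-log series from 100 uM, 0.5% DMSO vehicle; EGR1 transcript by TaqMan qRT-PCR (Fluidigm array), housekeeping-normalized; bidirectional fit relative to DMSO baseline.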

[8] = read-out: Ezrin (EZR), EZR (gene 7430); assay: LTEA_HepaRG_EZR: Life Technologies and Expression Analysis (LTEA) Assay for Ezrin (EZR) using HepaRG (AID 2283491)
Outline: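 Read-out is EZR transcript level by qRT-PCR, normalized to three housekeeping genes and fitted bidirectionally against the DMSO control. Human HepaRG cells received test chemicals for 48 h at eight half-log concentrations up to 100 uM in 0.5% DMSO.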

[9] = read-out: Cytochrome P450 3A7 (Homo sapiens) (UniProt P24462); assay: LTEA_HepaRG_CYP3A7: Life Technologies and Expression Analysis (LTEA) Assay for CYP3A7 using HepaRG (AID 2283492)
Outline: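 Differentiated HepaRG cells in serum-free induction medium exposed 48 h in duplicate to 8-point half-log series from 100 uM top in 0.5% DMSO. CYP3A7 mRNA by qRT-PCR, normalized to ACTB/GAPDH/POLR2A, bidirectional fit versus DMSO.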

[10] = read-out: CYP3A5 (gene 1577); assay: LTEA_HepaRG_CYP3A5: Life Technologies and Expression Analysis (LTEA) Assay for CYP3A5 using HepaRG (AID 2283493)
Outline: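 Human HepaRG hepatic cells receive 48 h chemical treatment at eight concentrations (half-log steps from 100 uM) in 0.5% DMSO. Expression of CYP3A5 is quantified by Fluidigm qRT-PCR and normalized to three reference genes.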

[11] = read-out: Fatty Acid-Binding Protein 1 (FABP1), FABP1 (gene 2168); assay: LTEA_HepaRG_FABP1: Life Technologies and Expression Analysis (LTEA) Assay for Fatty Acid-Binding Protein 1 (FABP1) using HepaRG (AID 2283494)
Outline: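 qRT-PCR readout of FABP1 transcript (normalized to three housekeeping genes) after 48 h chemical exposure of HepaRG cells; eight concentrations, half-log steps, max 100 uM, 0.5% DMSO vehicle; gain or loss fitted relative to DMSO baseline.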

[12] = read-out: Cytochrome P450 4A22 (Homo sapiens) (UniProt Q5TCH4); assay: LTEA_HepaRG_CYP4A22: Life Technologies and Expression Analysis (LTEA) Assay for Cytochrome P450 4A22 (CYP4A22) using HepaRG (AID 2283495)
Outline: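 Differentiated HepaRG cells in serum-free induction medium exposed 48 h in duplicate to eight half-log concentrations up to 100 uM in 0.5% DMSO. CYP4A22 mRNA quantified by TaqMan qRT-PCR, normalized to ACTB, GAPDH and POLR2A; bidirectional fit versus DMSO.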

[13] = read-out: Cytochrome P450 7A1 (Homo sapiens) (UniProt P22680); assay: LTEA_HepaRG_CYP7A1: Life Technologies and Expression Analysis (LTEA) Assay for Cytochrome P450 7A1 (CYP7A1) using HepaRG (AID 2283496)
Outline: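 HepaRG, 48 h exposure, 8-pt half-log series from 100 uM, 0.5% DMSO vehicle, duplicates. Readout: TaqMan qRT-PCR mRNA vs three housekeeping genes; bidirectional curve fit against DMSO baseline.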

[14] = read-out: Glutathione S-Transferase (GSTA2), GSTA2 (gene 2939); assay: LTEA_HepaRG_GSTA2: Life Technologies and Expression Analysis (LTEA) Assay for Glutathione S-Transferase (GSTA2) using HepaRG (AID 2283497)
Outline: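 qRT-PCR readout of GSTA2 transcript, normalized to three housekeeping genes, fitted bidirectionally against 0.5% DMSO baseline. Differentiated HepaRG cells received compound for 48 h at 8 concentrations (top 100 uM, half-log steps).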

[15] = read-out: Glutamate-cysteine ligase catalytic (GCLC), GCLC (gene 2729); assay: LTEA_HepaRG_GCLC: Life Technologies and Expression Analysis (LTEA) Assay for Glutamate-cysteine ligase catalytic (GCLC) using HepaRG (AID 2283498)
Outline: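 HepaRG, 48 h exposure, 8-pt half-log series from 100 uM, 0.5% DMSO vehicle; TaqMan qRT-PCR for GCLC mRNA, housekeeping-normalized; bidirectional curve fit vs DMSO baseline.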

[16] = read-out: growth arrest and DNA damage 45 (GADD45G), GADD45G (gene 10912); assay: LTEA_HepaRG_GADD45G: Life Technologies and Expression Analysis (LTEA) Assay for growth arrest and DNA damage 45 (GADD45G) using HepaRG (AID 2283499)
Outline: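 Differentiated human HepaRG cells, 48 h post-plating, exposed 48 h in serum-free induction medium to 8 half-log concentrations (top 100 uM, 0.5% DMSO) in duplicate. GADD45G mRNA measured by Fluidigm TaqMan qRT-PCR, normalized to ACTB, GAPDH, POLR2A; bidirectional fit versus DMSO.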

[17] = read-out: Glutamate-cysteine ligase regulatory (GCLM), GCLM (gene 2730); assay: LTEA_HepaRG_GCLM: Life Technologies and Expression Analysis (LTEA) Assay for Glutamate-cysteine ligase regulatory (GCLM) using HepaRG (AID 2283500)
Outline: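 Endpoint is GCLM transcript level by qRT-PCR, normalized to three housekeeping genes, after 48 h chemical exposure of human HepaRG cells (0.5% DMSO vehicle, top 100 uM, half-log dilutions). Fitting was bidirectional relative to DMSO.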

[18] = read-out: Glutathione S-transferase M3 (GSTM3), GSTM3 (gene 2947); assay: LTEA_HepaRG_GSTM3: Life Technologies and Expression Analysis (LTEA) Assay for Glutathione S-transferase M3 (GSTM3) using HepaRG (AID 2283501)
Outline: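 Differentiated human HepaRG cells were exposed in duplicate for 48 h in serum-free induction medium, 8 points from 100 uM top in half-log steps, 0.5% DMSO. GSTM3 mRNA was measured by TaqMan qRT-PCR, normalized to ACTB, GAPDH and POLR2A; bidirectional fit versus DMSO.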

[19] = read-out: Heat shock 70 kDa protein 1 (HSPA1A), gene 3303; assay: LTEA_HepaRG_HSPA1A: Life Technologies and Expression Analysis (LTEA) Assay for Heat shock 70 kDa protein 1 (HSPA1A) using HepaRG (AID 2283502)
Outline: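 Cells were plated and cultured for 48 h, then switched to serum-free induction medium. Chemicals were added at eight half-log concentrations up to 100 uM for 48 h. RNA was then isolated and HSPA1A measured by qRT-PCR with bidirectional curve fitting against DMSO.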

[20] = read-out: Hypoxia-inducible factor 1-alpha (Homo sapiens) (UniProt Q16665); assay: LTEA_HepaRG_HIF1A: Life Technologies and Expression Analysis (LTEA) Assay for Hypoxia-inducible factor 1 (HIF1A) Trancription factor using HepaRG (AID 2283503)
Outline: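 HIF1A transcript level read by qRT-PCR (ACTB, GAPDH, POLR2A normalization) after 48 h chemical exposure of HepaRG cultures. Eight half-log concentrations, top 100 uM, 0.5% DMSO vehicle, duplicates; bidirectional curve fit against DMSO baseline.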

Measured: AC50

Cytochrome P450 3A7 (Homo sapiens), sequence (P24462 whole entry, looked up): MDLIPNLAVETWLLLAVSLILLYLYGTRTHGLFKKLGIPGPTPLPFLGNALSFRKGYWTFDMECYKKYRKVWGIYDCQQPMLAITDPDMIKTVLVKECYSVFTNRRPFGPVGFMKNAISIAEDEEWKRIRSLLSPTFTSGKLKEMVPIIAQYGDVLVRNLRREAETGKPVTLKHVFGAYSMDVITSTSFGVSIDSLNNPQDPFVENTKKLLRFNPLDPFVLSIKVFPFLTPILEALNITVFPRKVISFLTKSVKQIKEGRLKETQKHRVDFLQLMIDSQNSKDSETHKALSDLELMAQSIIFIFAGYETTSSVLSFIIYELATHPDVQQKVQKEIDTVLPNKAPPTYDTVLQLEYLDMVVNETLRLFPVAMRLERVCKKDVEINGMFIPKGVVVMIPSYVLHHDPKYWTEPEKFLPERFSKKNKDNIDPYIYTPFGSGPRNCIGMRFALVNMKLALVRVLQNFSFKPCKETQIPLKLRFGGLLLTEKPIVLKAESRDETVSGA
Cytochrome P450 3A4 (Homo sapiens), sequence (P08684 whole entry, looked up): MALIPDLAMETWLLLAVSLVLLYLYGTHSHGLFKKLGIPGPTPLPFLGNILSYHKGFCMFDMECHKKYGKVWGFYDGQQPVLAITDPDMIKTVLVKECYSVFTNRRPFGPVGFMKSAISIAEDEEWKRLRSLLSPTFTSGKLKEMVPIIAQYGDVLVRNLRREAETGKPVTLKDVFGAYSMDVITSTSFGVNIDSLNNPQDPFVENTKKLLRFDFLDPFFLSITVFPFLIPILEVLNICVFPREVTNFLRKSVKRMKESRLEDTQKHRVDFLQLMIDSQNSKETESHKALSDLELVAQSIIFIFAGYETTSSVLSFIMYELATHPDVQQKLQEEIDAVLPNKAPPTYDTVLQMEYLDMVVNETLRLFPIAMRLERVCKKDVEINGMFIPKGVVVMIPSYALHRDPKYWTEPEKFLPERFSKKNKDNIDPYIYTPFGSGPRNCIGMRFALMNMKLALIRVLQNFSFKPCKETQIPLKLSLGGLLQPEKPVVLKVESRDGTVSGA
Hypoxia-inducible factor 1-alpha (Homo sapiens), sequence (Q16665 whole entry, looked up): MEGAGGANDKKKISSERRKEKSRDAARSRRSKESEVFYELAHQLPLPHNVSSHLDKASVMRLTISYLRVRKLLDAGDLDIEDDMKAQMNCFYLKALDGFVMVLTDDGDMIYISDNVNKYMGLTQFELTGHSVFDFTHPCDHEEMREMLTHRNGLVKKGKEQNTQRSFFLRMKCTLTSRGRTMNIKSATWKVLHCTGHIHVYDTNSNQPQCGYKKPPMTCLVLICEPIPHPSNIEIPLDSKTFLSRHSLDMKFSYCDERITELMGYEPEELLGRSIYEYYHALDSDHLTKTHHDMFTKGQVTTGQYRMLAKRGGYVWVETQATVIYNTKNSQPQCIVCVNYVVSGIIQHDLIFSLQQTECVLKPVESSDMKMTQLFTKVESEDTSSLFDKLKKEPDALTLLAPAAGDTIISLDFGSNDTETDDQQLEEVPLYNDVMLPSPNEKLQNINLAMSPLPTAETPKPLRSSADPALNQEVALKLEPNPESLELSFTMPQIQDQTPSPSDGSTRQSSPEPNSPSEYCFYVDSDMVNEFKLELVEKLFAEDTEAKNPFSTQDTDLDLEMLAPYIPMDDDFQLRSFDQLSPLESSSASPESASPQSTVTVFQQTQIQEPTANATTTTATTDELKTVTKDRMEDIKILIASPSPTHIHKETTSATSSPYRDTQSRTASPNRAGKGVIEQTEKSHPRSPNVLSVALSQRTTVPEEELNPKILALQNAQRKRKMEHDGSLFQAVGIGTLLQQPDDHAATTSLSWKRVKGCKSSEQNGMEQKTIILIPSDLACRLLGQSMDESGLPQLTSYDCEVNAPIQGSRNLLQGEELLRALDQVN

Clc1nc(Cl)c(Cl)c(Cl)c1Cl
inactive: all assays above

CCC(C)(C)C(=O)O[C@H]1C[C@@H](C)C=C2C=C[C@H](C)[C@H](CC[C@@H]3C[C@@H](O)CC(=O)O3)[C@H]21
active: [11] 5.7 µM
not listed: [1] | [2] | [3] | [4] | [9] | [10] | [12] | [13]
inactive: all other assays above

Cc1[nH]cnc1C[C@H]1CCc2c(C)c3ccccc3n2C1=O
active: [1] 28.7 µM | [2] 17.6 µM | [3] 13.2 µM | [5] 27.4 µM | [7] 70.2 µM | [8] 11.8 µM | [11] 17.1 µM | [12] 18.9 µM | [13] 22.6 µM | [14] 30.5 µM | [15] 29.7 µM | [16] 81.1 µM | [19] 56.9 µM | [20] 24.3 µM
inactive: [6] | [10] | [17] | [18]

CC[C@H](C)C(=O)O[C@H]1C[C@@H](C)C=C2C=C[C@H](C)[C@H](CC[C@@H]3C[C@@H](O)CC(=O)O3)[C@H]21
active: [2] 29.8 µM | [11] 13.2 µM
not listed: [1] | [4] | [9] | [10]
inactive: all other assays above

CC(C)=CCC/C(C)=C\CO
inactive: [5] | [6] | [7] | [8] | [11] | [14] | [15] | [17] | [18] | [19]

CC(C)=CCC/C(C)=C/CO
inactive: [5] | [6] | [7] | [8] | [11] | [14] | [15] | [17] | [18]

COCCOc1cc2cc(C(=O)NC3CCN(C(C)C)CC3)n(CC(=O)Nc3ccc(Cl)cn3)c2cn1
inactive: [5] | [6] | [7] | [8] | [15] | [17]
active: [1] 62.2 µM | [2] 52.6 µM | [3] 69.7 µM | [4] 45 µM | [9] 72 µM | [10] 15.9 µM | [11] 34.9 µM | [12] 76.7 µM | [13] 41.2 µM | [14] 45 µM | [16] 45 µM | [18] 45 µM | [20] 72.9 µM

O=C(O)c1cccc(Oc2ccccc2)c1
active: [3] 38.9 µM | [11] 50 µM
inactive: all other assays above

CC/C(=C\C(=N/O)C(N)=O)C(C)[N+](=O)[O-] (configuration not stated)
inactive: all assays above

CC[C@H]1OC(=O)[C@H](C)[C@@H](O[C@H]2C[C@@](C)(OC)[C@@H](O)[C@H](C)O2)[C@H](C)[C@@H](O[C@@H]2O[C@H](C)C[C@H](N(C)C)[C@H]2O)[C@](C)(O)C[C@@H](C)C(=O)[C@H](C)[C@@H](O)[C@]1(C)O
active: [2] 16 µM | [4] 19.6 µM | [9] 13.9 µM
not listed: [16] | [20]
inactive: all other assays above
